# Results published in PubChem BioAssay (NCATS).
# Results filed as inconclusive are left out. Activity calls are given as the source filed them. Calls follow the shape of the dose curve; as a rule, active = well fitted cell-killing curve with a large enough effect; inconclusive = small, poorly fitted or top-dose-only effect, or effect the other way; inactive = no such curve, though single readings can be large or run the other way.
# Experiment: Quantitative High-Throughput drug screen in 47 multiple myeloma cell lines against the NCATS MIPE library collection: KHM11_PLB cell viability assay (AID 1918962); also: nearly all actives have a fitted effect of over 35% in size
# Conditions: KHM11 myeloma cell viability, CellTiter-Glo ATP luminescence, 48 h; series mostly up to 45.8 µM
# Excerpt: PI: Beverly A. Mock Ph.D.
# Laboratory of Cancer Biology and Genetics,
# Center for Cancer Research, National Cancer Institute,
# National Institute of Health, Bethesda, Maryland
# Drug resistance and disease progression are common in multiple myeloma (MM) patients, underscoring the need for new therapeutic combinations. […] We hypothesized that effective combinations would reduce MYC expression and enhance p16 activity. […] These preclinical data identify potentially useful drug combinations for evaluation in drug-resistant MM and reveal potential mechanisms of combined drug sensitivity.
# Described herein is the primary MIPE qHTS used to cherrypick compounds. Validated compounds were then further tested for potential synergistic activiy.
# [1] Peat TJ, Gaikwad SM, Dubois W, Gyabaah-Kessie N, Zhang S, Gorjifard S, Phyo Z, Andres M, Hughitt VK, Simpson RM, Miller MA, Girvin AT, Taylor A, Williams D, D'Antonio N, Zhang Y, Rajagopalan A, Flietner E, Wilson K, Zhang X, Shinn P, Klumpp-Thomas C, McKnight C, Itkin Z, Chen L, Kazandijian D, Zhang J, Michalowski AM, Simmons JK, Keats J, Thomas CJ, Mock BA. Drug combinations identified by high-throughput screening promote cell cycle transition and upregulate Smad pathways in myeloma. Cancer Lett. 2023 Aug 1;568:216284. doi: 10.1016/j.canlet.2023.216284. Epub 2023 Jun 24. PMID: 37356470; PMCID: PMC10408729.
# SEQUENCE No. (e.g., 1, 2, 3, etc.); […] (e.g., Cells, Incubation, Reagent, etc.); VALUE and DESCRIPTION.
# 1; Cells; 5 uL; white, solid bottom 1536-well Greiner assay plate.
# 2; Compounds; 23 nL; Kalypsis pin tool (Wako USA) equipped with a 1536-well pin head to transfer to the assay plates.
# 3; Incubation; 48 hours; 37C incubation.
# 4; Reagent;5uL; CellTiter Glo (Promega).
# 5; Detector; 425V; Luminescence; Viewlux PerkinElmer.
# NOTES (numbers refer to Sequence numbers above)
# 1. The cell-based screening methods employed in this study were like those previously published. Briefly, the corresponding myeloma cell lines were screened in 1,536-well plates with 500 cells, 5-uL per well for inhibition of cell viability (assessed by measuring ATP levels with CellTiterGlo).
# 2. NCATS MIPE 4.0 library of approved and investigational drugs were added using the Kalypsis pin tool. Wells treated with DMSO only for 100% viability and media only wells for 0% viability were used as controls.
# 3. The assay plates were covered and incubated for 48 hours in a 37C, 5% CO2 incubator with controlled humidity.
# 4. After 48 hours, CellTilter-GloTM luminescent substrate mix (Promega) reagent was added to the assay plate and plates we incubated for 5 min at room temperature.
# 5. Signal was measured as median relative luminescence units on a ViewLux (PerkinElmer) multiplate reader.
# [1] Heske CM, Davis MI, Baumgart JT, Wilson K, Gormally MV, Chen L, Zhang X, Ceribelli M, Duveau DY, Guha R, Ferrer M, Arnaldez FI, Ji J, Tran HL, Zhang Y, Mendoza A, Helman LJ, Thomas CJ. Matrix Screen Identifies Synergistic Combination of PARP Inhibitors and Nicotinamide Phosphoribosyltransferase (NAMPT) Inhibitors in Ewing Sarcoma. Clin Cancer Res. 2017 Dec 1;23(23):7301-7311. doi: 10.1158/1078-0432.CCR-17-1121. Epub 2017 Sep 12. PMID: 28899971; PMCID: PMC6636827.
# Potency is read from the fitted curve at half-maximal effect.
row,Structure (SMILES),Potency
1,CCNC(=O)c1noc(-c2cc(C(C)C)c(O)cc2O)c1-c1ccc(CN2CCOCC2)cc1,0.0833 µM (active)
2,CO[C@H]1/C=C\O[C@@]2(C)Oc3c(C)c(O)c4c(O)c(c(C=NN5CCN(C6CCCC6)CC5)c(O)c4c3C2=O)NC(=O)C(C)=CC=C[C@H](C)[C@H](O)[C@@H](C)[C@@H](O)[C@@H](C)[C@H](OC(C)=O)[C@H]1C,0.118 µM (active)
3,Cc1[nH]c(C=C2C(=O)Nc3ccc(S(=O)(=O)N(C)c4cccc(Cl)c4)cc32)c(C)c1C(=O)N1CCN(C)CC1,18.7 µM (active)
4,CC(=O)OCC(=O)[C@@]12OC(C)(C)O[C@H]1C[C@H]1[C@@H]3C[C@H](F)C4=CC(=O)C=C[C@]4(C)[C@@]3(F)[C@@H](O)C[C@@]12C,inactive
5,O=C(Nc1cccc(Cl)c1)Nc1ncc(CCNc2ncnc3ccsc23)s1,4.18 µM (active)
6,CCC(=O)NCC[C@@H]1CCc2ccc3c(c21)CCO3,13.2 µM (active)
7,CNC(=O)c1cc(Oc2ccc(NC(=O)Nc3ccc(Cl)c(C(F)(F)F)c3)c(F)c2)ccn1,0.059 µM (active)
8,COc1cccc(OC)c1-c1cc(C(=O)NC2(C(=O)O)C3CC4CC(C3)CC2C4)nn1-c1ccnc2cc(Cl)ccc12 (stereo not given),inactive
9,CN(C)CCOc1ccc(-c2nc(-c3ccc4c(c3)CCC4=NO)c(-c3ccncc3)[nH]2)cc1,1.32 µM (active)
10,NS(=O)(=O)c1ccc(Nc2nc(OCC3CCCCC3)c3[nH]cnc3n2)cc1,26.4 µM (active)
11,O=C(O)C1=CC(O)C(O)[C@H](O)C1 (stereo not given in full),inactive
12,CC1(COc2ccc3c(c2)ncn3-c2ccc3cccc(N4CCC(N)CC4)c3n2)COC1,0.0148 µM (active)
13,O=C1CCCC(=O)C1C(=O)c1ccc(C(F)(F)F)cc1[N+](=O)[O-],inactive
14,Clc1ccc(C2(c3ccc(-c4cn[nH]c4)cc3)CCNCC2)cc1,11.8 µM (active)
15,CCOC(=O)N1CCN([N+]([O-])=NOc2cc(ON=[N+]([O-])N3CCN(C(=O)OCC)CC3)c([N+](=O)[O-])cc2[N+](=O)[O-])CC1,6.62 µM (active)
16,CCOC(=O)[C@H]1O[C@H]1C(=O)N[C@@H](CC(C)C)C(=O)NCCC(C)C,inactive
17,Cc1csc(-c2nnc(Nc3ccc(Oc4ncccc4-c4ccnc(N)n4)cc3)c3ccccc23)c1,23.5 µM (active)
18,CC[C@H](NC(=O)[C@H](C)NC)C(=O)N1C[C@@H](O)C[C@H]1Cc1c(-c2[nH]c3cc(F)ccc3c2C[C@H]2C[C@H](O)CN2C(=O)[C@H](CC)NC(=O)[C@H](C)NC)[nH]c2cc(F)ccc12,inactive
19,Cc1c(C(=O)Nc2ccc(N3C[C@@H](C)O[C@@H](C)C3)nc2)cccc1-c1ccc(OC(F)(F)F)cc1,6.62 µM (active)
20,CN1CCN(c2cccc(Nc3nc4c(-c5ccc(S(C)(=O)=O)cc5)cccn4n3)c2)CC1,2.35 µM (active)

row,Structure (SMILES),Potency
1,CN1CC(=O)N2C(Cc3c([nH]c4ccccc34)[C@H]2c2ccc3c(c2)OCO3)C1=O (stereo not given in full),inactive
2,CC[C@H](C)n1cc(C)c2c(C(=O)NCc3c(C)cc(C)[nH]c3=O)cc(-c3ccc(N4CCNCC4)nc3)cc21,29.6 µM (active)
3,C=C1c2cccc(O)c2C(O)=C2C(=O)[C@@]3(O)C(O)=C(C(N)=O)C(=O)[C@@H](N(C)C)[C@@H]3[C@@H](O)[C@H]12,inactive
4,O=C(O)CCNc1cc(N2CCc3ccccc3CC2)nc(-c2ccccn2)n1,inactive
5,C=C1[C@H](n2cnc3c(=O)[nH]c(N)nc32)C[C@H](O)[C@H]1CO,4.69 µM (active)
6,NC(=O)c1noc([C@H](CCCC2CCCCC2)CC(=O)NO)n1,20.9 µM (active)
7,O=C(Nc1ccc(OC(F)(F)F)cc1)c1sccc1NCc1ccnc2ccccc12,inactive
8,C=C[C@@H]1CN2CCC1C[C@@H]2C(O)c1ccnc2ccc(OC)cc12 (stereo not given in full),inactive
9,CCN1CCC(n2cc(CNc3cc(Cl)c4ncc(C#N)c(Nc5ccc(F)c(Cl)c5)c4c3)nn2)CC1,16.6 µM (active)
10,CC(C)(C)c1nc(-c2cccc(NS(=O)(=O)c3c(F)cccc3F)c2F)c(-c2ccnc(N)n2)s1,5.9 µM (active)
11,Cc1ccc(C(=O)N(CCCN)[C@@H](c2oc3cc(Cl)ccc3c(=O)c2Cc2ccccc2)C(C)C)cc1,9.35 µM (active)
12,CC1CNc2c(cccc2S(=O)(=O)N[C@@H](CCCN=C(N)N)C(=O)N2CC[C@@H](C)C[C@@H]2C(=O)O)C1 (stereo not given in full),inactive
13,CN1CCC(COc2cnc(-c3cccc(Cn4nc(-c5cccc(C#N)c5)ccc4=O)c3)nc2)CC1,8.33 µM (active)
14,Cc1cnc(Nc2cccc(CN3CCOCC3)c2)nc1Nc1cccc(S(=O)(=O)NC(C)(C)C)c1,13.2 µM (active)
15,COC(=O)Nc1ccc(-c2nc(N3CCOCC3)c3cnn(C4CCN(C(=O)OC)CC4)c3n2)cc1,0.0833 µM (active)
16,O=C(CC12CC3CC(CC(C3)C1)C2)Nc1cccc2nc(NCCNCCO)ccc12,5.26 µM (active)
17,NC1(C(=O)N[C@@H](CCO)c2ccc(Cl)cc2)CCN(c2ncnc3[nH]ccc23)CC1,1.87 µM (active)
18,C[C@@]1(c2cc(-c3cncnc3)c(F)cc2F)CCSC(N)=N1,3.32 µM (active)
19,CCOc1ccccc1N=Nc1c(C)[nH]n(-c2nc(-c3ccccc3)cs2)c1=O,inactive
20,CC(=O)Nc1cccc(-n2c(=O)n(C3CC3)c(=O)c3c(Nc4ccc(I)cc4F)n(C)c(=O)c(C)c32)c1,0.0059 µM (active)
